For five compounds, composite z-score and z-score results are on record in PubChem BioAssay.

The test system of assay [1] is Plasmodium falciparum Sir2 (PF13_0152, Sir2A). Kind of assay: Plasmodium falciparum Sir2A binding compounds – biochemical, small-molecule microarray, 635 nm fluorescence, primary screen (AID 1098).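 Also: score merges spot fluorescence intensity with its signal-to-noise ratio.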 To be noted: fluorescence 635 nm, higher = more signal.
A short description of assay [2]: probe aDKK1 binding to arrayed compounds – biochemical, biotinylated probe, 635/667 nm fluorescence, primary screen (AID 1099).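 Also: score merges 667nm spot fluorescence with signal to noise across triplicate slides.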 To be noted: small-molecule microarray, higher = more signal.
The nature of assay [3]: probe aCHRDL2 binding to arrayed compounds – biochemical, biotinylated probe, 635/667 nm fluorescence, primary screen (AID 1100). Particulars: small-molecule microarray, higher = more signal.
The nature of assay [4]: change in splice reporter luminescence, either direction, cell-based, HEK293, spliceosome inhibition project, primary screen (AID 1101).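 Also: HEK293 cells carrying a splicing-competent luciferase reporter gene; test concentration not given here.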 To be noted: HEK293 splicing luciferase reporter, 24 h, higher = more signal, called active from +8 up or from −8 down. (In a reporter assay the amount or activity of a reporter protein is the signal.)
The target in assay [5] is Fibroblast growth factor 10 (Homo sapiens) (UniProt O15520). Kind of assay: compounds binding fibroblast growth factor 10 – biochemical, small-molecule microarray, 635 nm fluorescence, primary screen (AID 1102). To be noted: FGF10 binding, fluorescence 635 nm, higher = more signal.
Chain of Fibroblast growth factor 10 (Homo sapiens) (O15520 whole entry, looked up): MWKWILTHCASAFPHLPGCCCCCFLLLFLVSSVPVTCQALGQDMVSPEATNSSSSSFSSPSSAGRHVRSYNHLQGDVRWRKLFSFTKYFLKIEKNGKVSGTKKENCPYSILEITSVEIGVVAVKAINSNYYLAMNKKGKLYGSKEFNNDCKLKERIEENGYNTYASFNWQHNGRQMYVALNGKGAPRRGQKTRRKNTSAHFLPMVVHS
In assay [6] the test system is glycogen synthase kinase-3 (GSK3A per assay name; protocol says GSK3B). The assay can be described thus: compounds binding glycogen synthase kinase-3 – biochemical, small-molecule microarray, 635 nm fluorescence, GSK3A, primary screen (AID 1103). Also: the record names both GSK3A and GSK3B. To be noted: fluorescence 635 nm, higher = more signal.
Assay [7] addresses Epidermal growth factor receptor (Homo sapiens) (UniProt P00533). The assay can be described thus: compounds binding epidermal growth factor receptor – biochemical, small-molecule microarray, 635 nm fluorescence, primary screen (AID 1104).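 Also: score merges 667 nm emission intensity with spot signal to noise over triplicate slides.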 Particulars: EGFR binding, higher = more signal.
The target in assay [8] is Follistatin-related protein 3 (Homo sapiens) (UniProt O95633). Kind of assay: compounds binding follistatin-related protein 3 – biochemical, small-molecule microarray, 635 nm fluorescence, primary screen (AID 1105).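 Also: score merges emission near 667 nm and signal to noise per printed spot across three slides.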 To be noted: FSTL3 binding, higher = more signal.
Chain of Follistatin-related protein 3 (Homo sapiens) (O95633 whole entry, looked up): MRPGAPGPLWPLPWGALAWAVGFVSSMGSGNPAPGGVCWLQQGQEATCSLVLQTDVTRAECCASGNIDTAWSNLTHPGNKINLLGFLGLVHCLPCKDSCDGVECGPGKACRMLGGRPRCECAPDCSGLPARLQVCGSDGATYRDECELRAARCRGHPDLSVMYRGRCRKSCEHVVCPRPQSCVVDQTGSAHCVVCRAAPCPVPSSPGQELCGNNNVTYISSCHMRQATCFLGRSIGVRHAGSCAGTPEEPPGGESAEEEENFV
Assay [9] addresses Dickkopf-related protein 1 (Homo sapiens) (UniProt O94907). The assay can be described thus: small molecules binding DKK1 protein – biochemical, small-molecule microarray, 635 nm fluorescence scan, primary screen (AID 1106).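 Also: score merges emission near 667 nm with signal to noise over three replicate slides.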 Particulars: higher = more signal.
Assay [10] has as its system Inhibin beta A chain (activin A). Kind of assay: small molecules binding activin A – biochemical, small-molecule microarray, 635 nm fluorescence scan, primary screen (AID 1107).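 Also: mouse activin A protein probed at 4.33 µg/mL on printed slides; score merges bound-protein fluorescence near 667 nm with spot signal-to-noise.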 Particulars: INHBA, higher = more signal.
Assay [11] deals with Human papillomavirus type 1a protein E7 (residues 44-93). Kind of assay: small molecules binding HPV E7 44-93 – biochemical, small-molecule microarray, residues 44-93, 635 nm fluorescence, primary screen (AID 1108).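 Also: E7 fragment applied at 1 µg/mL in TBST for 1 h at 4 C; score combines spot fluorescence with its signal to noise ratio.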 To be noted: fluorescence 635 nm, higher = more signal.
Assay [12] is described as follows: hepatitis C replication reporter changes, two-sided – Huh7 cells, luciferase reporter, HCV replication inhibitor project, primary screen (AID 1109).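 Also: huh7 hepatoma cells harbouring a luciferase neomycin HCV replicon reporter; luciferase luminescence as measure of HCV replicon replication; test concentration not given here.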 To be noted: Huh7 HCV replicon luciferase reporter, 48 h; higher = more signal.
For assay [13], the target named is Left-right determination factor 2 (Homo sapiens) (UniProt O00292). The assay can be described thus: small molecules binding LEFTY2 protein – biochemical, small-molecule microarray, 635 nm fluorescence scan, primary screen (AID 1110). Particulars: higher = more signal.
Chain of Left-right determination factor 2 (Homo sapiens) (O00292 whole entry, looked up): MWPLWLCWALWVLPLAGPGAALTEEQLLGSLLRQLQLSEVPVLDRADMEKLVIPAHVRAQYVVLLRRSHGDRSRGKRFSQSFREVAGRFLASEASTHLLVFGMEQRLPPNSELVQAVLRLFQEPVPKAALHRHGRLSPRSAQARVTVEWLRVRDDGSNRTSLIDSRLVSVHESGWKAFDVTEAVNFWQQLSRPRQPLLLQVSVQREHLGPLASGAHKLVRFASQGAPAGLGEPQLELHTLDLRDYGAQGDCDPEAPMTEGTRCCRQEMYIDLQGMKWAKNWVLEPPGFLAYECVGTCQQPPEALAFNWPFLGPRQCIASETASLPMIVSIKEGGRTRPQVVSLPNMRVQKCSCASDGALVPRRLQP
The target in assay [14] is Calmodulin-1 (Homo sapiens) (UniProt P0DP23). Kind of assay: small molecules binding calmodulin-1 with EGTA – biochemical, small-molecule microarray, Cy5-labelled CALM1, profiling panel (AID 1111).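 Also: labelled calmodulin applied in Tris saline Tween buffer holding calcium plus EGTA and DTT.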 To be noted: Cy5-CALM1 binding fluorescence, higher = more signal.
For assay [15] the target is unchanged. Kind of assay: small molecules binding Ca-loaded calmodulin-1 – biochemical, small-molecule microarray, Cy5-labelled CALM1, plus calcium, artefact control for SMM control-protein annotation, profiling panel (AID 1112).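 Also: score merges spot fluorescence with signal to noise from triplicate slides.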 Particulars: Cy5-CALM1 binding fluorescence, higher = more signal.
A short description of assay [16]: probe aWnt5a binding to arrayed compounds – biochemical, biotinylated probe, 635/667 nm fluorescence, primary screen (AID 1113).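 Also: score merges 667 nm fluorescence intensity with signal-to-noise per printed feature.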 Particulars: small-molecule microarray, higher = more signal.
Assay [17] can be described thus: probe aShh binding to arrayed compounds – biochemical, biotinylated probe, 635/667 nm fluorescence, primary screen (AID 1114).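 Also: probe is biotin-labelled aShh protein from a stem cell growth factor screen; measures binding of labelled protein to compounds printed on the slide; score merges feature fluorescence at 667 nm with signal-to-noise.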 To be noted: small-molecule microarray, higher = more signal.
A short description of assay [18]: probe aNog binding to arrayed compounds – biochemical, biotinylated probe, 635/667 nm fluorescence, primary screen (AID 1115).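 Also: probe is biotinylated aNog protein used at 0.15 µg/mL for 1 h at 4 C; z-score combines 667 nm fluorescence of each spot with its signal to noise.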 Particulars: small-molecule microarray, higher = more signal.
Assay [19] deals with Torsin-1A-interacting protein 1 (Homo sapiens) (UniProt Q5JTV8). Kind of assay: compound microarray binding of lysate hLAP1 – cell lysate, small-molecule microarray, COS7 lysate, 635/667 nm fluorescence, primary screen (AID 1116). To be noted: 635 nm fluorescence, higher = more signal.
Chain of Torsin-1A-interacting protein 1 (Homo sapiens) (Q5JTV8 whole entry, looked up): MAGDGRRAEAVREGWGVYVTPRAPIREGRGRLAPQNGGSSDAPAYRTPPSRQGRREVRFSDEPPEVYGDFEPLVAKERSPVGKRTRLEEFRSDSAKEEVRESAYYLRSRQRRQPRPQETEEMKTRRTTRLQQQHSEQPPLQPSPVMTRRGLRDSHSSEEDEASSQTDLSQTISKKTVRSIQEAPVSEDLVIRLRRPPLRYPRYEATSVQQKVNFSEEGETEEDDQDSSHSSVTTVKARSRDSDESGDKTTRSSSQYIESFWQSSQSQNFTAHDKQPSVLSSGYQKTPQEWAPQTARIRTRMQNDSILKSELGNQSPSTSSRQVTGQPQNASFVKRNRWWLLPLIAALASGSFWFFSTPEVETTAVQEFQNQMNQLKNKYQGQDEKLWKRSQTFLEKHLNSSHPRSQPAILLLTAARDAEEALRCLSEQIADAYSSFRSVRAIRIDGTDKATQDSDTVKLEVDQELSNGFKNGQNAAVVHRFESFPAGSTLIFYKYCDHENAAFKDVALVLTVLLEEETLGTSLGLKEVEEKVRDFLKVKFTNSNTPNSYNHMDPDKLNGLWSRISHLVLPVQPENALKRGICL
For assay [20], the target named is Alpha-bungarotoxin (Bungarus multicinctus) (UniProt P60615). Kind of assay: compounds binding labelled alpha-BTX control protein – biochemical, small-molecule microarray, Alexa647 label, 635/667 nm fluorescence, artefact control for SMM control protein annotation, profiling panel (AID 1117). To be noted: alpha-BTX-A647 binding fluorescence, higher = more signal.
Chain of Alpha-bungarotoxin (Bungarus multicinctus) (P60615 whole entry, looked up): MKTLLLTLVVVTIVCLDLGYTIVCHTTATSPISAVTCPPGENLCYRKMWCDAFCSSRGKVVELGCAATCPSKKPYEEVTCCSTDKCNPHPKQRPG

Activity calls are given as the source filed them.

Chain of Dickkopf-related protein 1 (Homo sapiens) (O94907 whole entry, looked up): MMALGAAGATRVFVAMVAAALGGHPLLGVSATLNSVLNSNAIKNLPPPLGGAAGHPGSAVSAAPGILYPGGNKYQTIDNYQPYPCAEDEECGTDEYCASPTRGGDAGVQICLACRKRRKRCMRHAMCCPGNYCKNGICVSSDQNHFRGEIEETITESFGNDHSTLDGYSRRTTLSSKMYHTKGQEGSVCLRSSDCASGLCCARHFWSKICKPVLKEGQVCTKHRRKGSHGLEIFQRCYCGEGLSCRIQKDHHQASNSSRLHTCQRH
Chain of Epidermal growth factor receptor (Homo sapiens) (P00533 whole entry, looked up): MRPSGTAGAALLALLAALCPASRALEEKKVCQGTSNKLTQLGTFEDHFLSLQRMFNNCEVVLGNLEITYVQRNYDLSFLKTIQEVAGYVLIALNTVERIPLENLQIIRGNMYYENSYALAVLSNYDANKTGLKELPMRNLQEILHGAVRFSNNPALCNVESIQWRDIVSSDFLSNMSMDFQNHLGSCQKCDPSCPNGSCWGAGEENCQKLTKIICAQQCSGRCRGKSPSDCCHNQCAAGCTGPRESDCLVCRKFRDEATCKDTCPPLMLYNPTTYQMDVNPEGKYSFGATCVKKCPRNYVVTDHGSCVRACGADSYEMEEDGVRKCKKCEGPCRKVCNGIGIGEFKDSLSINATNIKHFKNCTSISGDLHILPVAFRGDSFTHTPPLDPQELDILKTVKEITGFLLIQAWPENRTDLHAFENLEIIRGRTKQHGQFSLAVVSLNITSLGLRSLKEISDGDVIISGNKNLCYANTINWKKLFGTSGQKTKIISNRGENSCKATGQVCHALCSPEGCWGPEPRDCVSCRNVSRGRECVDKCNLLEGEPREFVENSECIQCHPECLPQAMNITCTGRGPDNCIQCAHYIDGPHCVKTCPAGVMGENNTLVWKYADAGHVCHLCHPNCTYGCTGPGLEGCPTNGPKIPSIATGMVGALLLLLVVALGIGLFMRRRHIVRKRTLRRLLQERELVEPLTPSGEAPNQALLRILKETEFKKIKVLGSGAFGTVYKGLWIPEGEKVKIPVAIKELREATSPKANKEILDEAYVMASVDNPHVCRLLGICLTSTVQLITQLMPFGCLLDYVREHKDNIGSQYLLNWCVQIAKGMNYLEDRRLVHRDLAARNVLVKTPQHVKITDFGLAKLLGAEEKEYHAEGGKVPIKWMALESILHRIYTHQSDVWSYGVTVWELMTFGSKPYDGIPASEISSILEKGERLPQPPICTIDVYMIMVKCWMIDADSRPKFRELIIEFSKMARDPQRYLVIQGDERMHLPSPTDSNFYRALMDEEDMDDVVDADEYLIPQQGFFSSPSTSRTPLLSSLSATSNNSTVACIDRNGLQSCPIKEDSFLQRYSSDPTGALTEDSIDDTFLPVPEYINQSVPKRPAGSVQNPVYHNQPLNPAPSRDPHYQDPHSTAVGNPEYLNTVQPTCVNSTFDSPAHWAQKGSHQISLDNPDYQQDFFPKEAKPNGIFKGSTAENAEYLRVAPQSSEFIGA

As for `COCCCN1C(=O)[C@@]2(c3ccc([N+](=O)[O-])cc3)CC(=O)N(C3CCCCC3)[C@@H]2c2ccc(CO)cc21`, the composite z-score is 0.555 in assay [1]; -0.24 in assay [2]; -0.319 in assay [3]; 0.301 in assay [5]; 0.237 in assay [6]; -0.0732 in assay [7]. For the same compound, the composite z-score was 0.593 in assay [8]; 0.3 in assay [9]; 0.717 in assay [10]; 0.215 in [11]; 0.289 in [13]; -0.463 in [14]. Besides, the composite z-score in assay [15] was -1.17; in [16] it was -0.096; in assay [17] it was -0.223; in assay [18], 0.439; in [19] it was 0.0951; in assay [20], 0.467. Further, the figures for the z-score in assay [4] and in assay [12] were -0.237 (inactive) and -1.4, respectively.
For the compound `COc1ccc(C(=O)O[C@H]2CC[C@]3(C)C4=C(CCC3C2(C)C)[C@]2(C)CC[C@H]([C@H](C)CCCC(C)C)[C@@]2(C)CC4)cc1` (stereo not given in full), the composite z-score in assay [1] was 0.0931; in [2], -0.287; in assay [3], -0.384; in assay [5], 0.205; in assay [6] it was 0.751; in assay [7] it was 0.302. Besides, the composite z-score in [8] is 0.561; in assay [9], 0.458; in [10] it was 0.225; in assay [11], -0.0389; in assay [13], 0.567; in assay [14] it was -0.459. The composite z-score was -0.83 in assay [15]; -0.0792 in assay [16]; -0.0553 in [17]; -0.0242 in assay [18]; 0.0921 in assay [19]; -0.086 in [20]. For the same compound, the figures for the z-score in [4] and in assay [12] were -0.968 (inactive) and 0.606, respectively.
Regarding `COc1ccc([Si](C)(C)[C@H]2[C@H](CC(=O)N3CCC[C@H]3CO)O[C@@]3(C(=O)N(Cc4cccc(N5C(=O)c6cccc7cccc5c67)c4)c4ccccc43)[C@@H]2C)cc1`, the composite z-score in assay [1] was 1.45; in assay [2] it was -0.109; in assay [3] it was -0.098; in assay [5], 1.29; in assay [6], 0.483; in assay [7] it was 0.761. For the same compound, the composite z-score in assay [8] stood at 1.25; in assay [9], 0.892; in assay [10] it was 0.459; in assay [11], 1.34; in [13], 0.758; in assay [14] it was 0.681. For the same compound, the composite z-score is -0.0975 in [15]; 0.0775 in assay [16]; -0.196 in assay [17]; 1.02 in assay [18]; 0.582 in assay [19]; 1.56 in assay [20]. The z-score was 0.685 (inactive) in assay [4] and -3.12 in assay [12].
Consider `C=CCOC(=O)[C@@H]1[C@H]2C(=O)O[C@H](c3ccccc3)[C@H](c3ccccc3)N2[C@H](c2ccc(OCCOC(=O)[C@@H]3C[C@@H]4C(=O)N[C@@H](Cc5ccccc5)C(=O)N4[C@@H]3c3ccc(O)cc3)cc2)[C@@]12C(=O)Nc1ccc(I)cc12`, for which the composite z-score in assay [1] is 1.46; in [2], -0.191; in assay [3], -0.35; in assay [5], 1.16; in assay [6], 1.19; in [7], 0.711. The composite z-score turned out to be 1.38 in assay [8]; 1.03 in [9]; 0.518 in assay [10]; 1.38 in assay [11]; 0.56 in [13]; 0.75 in assay [14]. For the same compound, the composite z-score is 0.299 in assay [15]; -0.0981 in assay [16]; 0.178 in [17]; -0.0784 in assay [18]; -0.289 in assay [19]; 1.02 in [20]. Further, the z-score was -1.17 (inactive) in assay [4] and -0.726 in assay [12].
Consider `O=C1OCCC/C=C\[C@H]2OC34C=CCN(Cc5ccccc5)C(=O)[C@H]3N(CCCCCCO)C(=O)[C@@H]4C12` (stereo not given in full), for which the composite z-score in assay [1] is -0.0862; in assay [2], 0.227; in assay [3], 0.932; in assay [5], -0.942; in assay [6] it was -0.457; in assay [7] it was -1.69. Besides, the composite z-score was -1.27 in assay [8]; -1.69 in assay [9]; -0.546 in assay [10]; 0.103 in assay [11]; -1.74 in assay [13]; -0.046 in [14]. Moreover, the composite z-score is 0.572 in [15]; -0.206 in assay [16]; -0.0337 in assay [17]; -0.355 in [18]; -1.03 in [19]; -0.313 in assay [20]. For the same compound, the z-score in assay [4] is -0.286 (inactive); in assay [12], -1.3.
